PubChem BioAssay (NCATS)
Records with an inconclusive call do not appear. The source made the active and inactive calls. Unless noted, calls come from the whole dose curve; as a rule, active = well fitted curve in the direction sought with a large enough effect; inconclusive = small, poorly fitted or top-dose-only effect, or another doubt; inactive = no such curve, though single readings can be large; an effect the other way counts as inactive or inconclusive.

Legend:
[1] = qHTS to identify inhibitors of the type 1 interferon - major histocompatibility complex class I in skeletal muscle: primary screen against the NCATS Pharmaceutical Collection (AID 1347407);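 note: luminescence of HiBiT knocked into endogenous HLA-B as interferon-induced MHC class I level; % is set by controls: 0 for no effect and ±100 for the full control effect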
Procedure, shortened: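 Compounds […] were added to CRISPR-engineered HLA-B-HiBiT C25cl48 human myoblasts with 4.0 ng/ml IFN-beta. After 24 hrs at 37 C, cells were lysed and HiBiT luminescence measured.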

[2] = target: Protein phosphatase 1D (Homo sapiens) (UniProt O15297); assay: RapidFire Mass Spectrometry qHTS Assay for Modulators of WT P53-Induced Phosphatase 1 (WIP1) (AID 1347424);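 note: amount of dephosphorylated VEPPL-S-QETFS peptide product formed by WIP1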; note: potency is the fitted concentration of half-maximal effect
Procedure, shortened: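 WIP1 (10 nM final) was preincubated 1 h at room temperature with compounds in Tris-HCl pH 7.5, 30 mM MgCl2, TCEP, EGTA, BSA; 2 uM VEPPL-pS-QETFS phosphopeptide was added for 5 min, quenched with formic acid, and dephosphorylated product quantified by RapidFire MS.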

[3] = target: Protein phosphatase 1D (Homo sapiens) (UniProt O15297); assay: Rhodamine-PBP qHTS Assay for Modulators of WT P53-Induced Phosphatase 1 (WIP1) (AID 1347425); note: % of control where 0% means no effect
Procedure, shortened: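 Steps: enzyme with Rh-PBP sensor and compounds, room-temperature incubation of 1 hr, baseline read, addition of VEPPL-pS-QETFS (10 uM final), kinetic fluorescence reads at 525/598 nm. Activity equals final minus baseline signal.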

[4] = Primary qHTS for inhibitors of La Crosse Virus (LACV) - induced cell death in SH-SY5Y cells (AID 1508616);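 note: top concentration of the series differs between compounds; 0% = infected DMSO wells and 100% = uninfected DMSO wells; higher means more rescue of cells from virus-induced death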
Procedure, shortened: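 Protection against LACV-induced cell death is scored in SH-SY5Y cells exposed to compounds and virus (0.01 MOI) for 6 days. Data normalized to virus-infected DMSO wells and virus-free DMSO wells.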

[5] = target: Calcium and integrin-binding protein 1 (Homo sapiens) (UniProt Q99828); assay: Primary qHTS for Identification of Calcium Integrin Binding Protein 1 (CIB1) Competitor (AID 1508620);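 note: GST tagged CIB1 binding a fluorescein labelled alphaIIb integrin peptide tracer; top concentration of the series differs between compounds; % is set by controls: 0 for no effect and ±100 for the full control effect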
Procedure, shortened: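 Fluorescence polarization competition: CIB1-GST (1 uM final) preincubated with compound 15 min at room temperature, then FITC-labeled alphaIIb peptide (100 nM final) added for another 15 min. Polarization read at Ex 480/Em 540.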

[6] = qHTS for inhibitors of adenylyl cyclases using a fission yeast platform: a pilot screen against the NCATS LOPAC library (AID 1347410);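 note: plate controls were DMSO vehicle for no effect and DPI positive control for full effect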
Procedure, shortened: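 GFP from fbp1-GFP reporter, read by Acumen laser cytometry, indicates AC inhibition in fission yeast expressing AC9, GNAS and PDE4D2. Cells grown 18 h in the dark at 30C with compounds, final up to 57 uM.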

[7] = Validation qHTS assay for inhibitors of Activation Induced Cytidine Deaminase (AID): UDG Counterscreen signal (AID 1347427); note: 0% is about no effect
Procedure, shortened: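 Counterscreen read of UDG activity (2 U/mL, 4/3x) in the FRET deamination format with AID (1 uM, 4/3x), DJC20/DJC23 substrates (250 nM, 4x), 4 h at room temperature. NaOH stop, fluorescence at 560 ex/665 em.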

[8] = target: Single-stranded DNA cytosine deaminase (Homo sapiens) (UniProt Q9GZX7); assay: Validation qHTS assay for inhibitors of Activation Induced Cytidine Deaminase (AID): AID signal (AID 1347429); note: % is set by controls: 0 for no effect and ±100 for the full control effect
Procedure, shortened: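 Fluorescence at 540 nm excitation and 590 nm emission reports ssDNA cytosine deamination by AID, with UDG in the same well. Compound-treated reactions ran 4 hr at room temperature with DJC20/DJC23 substrate, followed by 30 min NaOH treatment.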

[9] = target: Calcium and integrin-binding protein 1 (Homo sapiens) (UniProt Q99828); assay: Validation qHTS for Identification of Calcium Integrin Binding protein 1 (CIB1) Competitor (AID 1508618); note: % is set by controls: 0 for no effect and ±100 for the full control effect
Procedure, shortened: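 In this qHTS validation, the LOPAC set (up to 114 uM) was tested for blocking CIB1 binding to a fluorescein-tagged alphaIIb peptide, with FP detection at 480/540 nm.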

[10] = qHTS to identify inhibitors of the type 1 interferon - major histocompatibility complex class I in skeletal muscle: primary screen against the NCATS Mechanism Interrogation Plate v5.0 (MIPE) Libary (AID 1347411); note: nearly all actives have a fitted effect of over 65% in size; note: potency is the fitted concentration of half-maximal effect
Procedure, shortened: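 Luminescence from HiBiT-tagged endogenous HLA-B*08:01 served as the MHC class I read-out. CRISPR-engineered C25cl48 human myoblasts received 4.0 ng/ml IFN-beta plus compound for 24 hrs, with an 11-point, 1:3 series topping at 46 uM final.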

[11] = Primary qHTS for Huh7 cytotoxicity: counterscreen for inhibitors of MERS-S pseudotyped particle cell entry (AID 1479147; calls by dose curve)
[12] = Primary qHTS for Vero E6 cytotoxicity: counterscreen for inhibitors of SARS-S pseudo-typed particle cell entry (AID 1479150; calls by dose curve)
[13] = Counterscreen qHTS for small molecule stabilizers of the endoplasmic reticulum resident proteome: GLuc-NoTag assay (AID 1508627);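 note: SH-SY5Y cells given compound then 100 nM thapsigargin to empty ER calcium; series mostly up to about 76 µM; 0% = thapsigargin alone and -100% = DMSO vehicle control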
Procedure, shortened: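 SH-SY5Y cells stably expressing constitutively secreted GLuc (no SERCaMP tag) were pre-incubated 5 h, treated with compound for 19 h, then 100 nM thapsigargin for 4 h at 37C; medium GLuc read by coelenterazine luminescence.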

[14] = Confirmatory qHTS for small molecule stabilizers of the endoplasmic reticulum resident proteome: Secreted ER Calcium Modulated Protein (SERCaMP) assay (AID 1508628); note: series mostly up to about 76 µM; % is set by controls: 0 for no effect and ±100 for the full control effect; nearly all actives have a fitted effect of over 40% in size
Procedure, shortened: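 SH-SY5Y cells stably expressing GLuc-SERCaMP, treated 16 h with compound (primary 1.53, 7.67, 38.3 uM; confirmation 11 concentrations, up to 76.6 uM), then 100 nM thapsigargin for 4 h. Secreted Gaussia luciferase in medium read by coelenterazine luminescence.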

[15] = Cell Viability qHTS for small molecule stabilizers of the endoplasmic reticulum resident proteome (AID 1508629); details: cell viability counter-screen, 100 nM thapsigargin for final 4 h

Chain of Single-stranded DNA cytosine deaminase (Homo sapiens) (Q9GZX7 whole entry, looked up): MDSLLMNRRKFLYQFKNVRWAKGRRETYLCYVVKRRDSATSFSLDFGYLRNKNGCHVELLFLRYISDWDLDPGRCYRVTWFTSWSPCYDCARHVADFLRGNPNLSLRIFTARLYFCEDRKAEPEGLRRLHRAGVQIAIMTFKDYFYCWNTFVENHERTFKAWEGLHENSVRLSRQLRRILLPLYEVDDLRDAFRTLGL
Chain of Calcium and integrin-binding protein 1 (Homo sapiens) (Q99828 whole entry, looked up): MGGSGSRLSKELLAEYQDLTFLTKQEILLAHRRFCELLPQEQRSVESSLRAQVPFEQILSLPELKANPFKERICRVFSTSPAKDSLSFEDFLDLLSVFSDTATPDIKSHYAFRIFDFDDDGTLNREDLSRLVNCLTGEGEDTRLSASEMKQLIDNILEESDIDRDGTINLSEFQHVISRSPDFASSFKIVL
Chain of Protein phosphatase 1D (Homo sapiens) (O15297 whole entry, looked up): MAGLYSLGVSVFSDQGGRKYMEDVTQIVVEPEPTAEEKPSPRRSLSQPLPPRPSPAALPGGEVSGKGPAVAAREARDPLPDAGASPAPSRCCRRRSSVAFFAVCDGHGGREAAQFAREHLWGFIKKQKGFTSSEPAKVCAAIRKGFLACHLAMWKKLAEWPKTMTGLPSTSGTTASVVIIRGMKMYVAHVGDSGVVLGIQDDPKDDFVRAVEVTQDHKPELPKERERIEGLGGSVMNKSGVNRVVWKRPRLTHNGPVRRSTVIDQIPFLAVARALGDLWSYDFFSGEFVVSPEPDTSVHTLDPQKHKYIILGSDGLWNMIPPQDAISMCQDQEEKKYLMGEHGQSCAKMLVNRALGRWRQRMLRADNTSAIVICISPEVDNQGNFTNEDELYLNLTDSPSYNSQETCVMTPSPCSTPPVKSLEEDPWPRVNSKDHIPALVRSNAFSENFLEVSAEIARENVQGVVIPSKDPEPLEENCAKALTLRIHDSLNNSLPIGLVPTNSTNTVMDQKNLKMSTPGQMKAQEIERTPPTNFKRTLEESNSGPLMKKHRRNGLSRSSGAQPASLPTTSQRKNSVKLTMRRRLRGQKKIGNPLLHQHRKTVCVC

COCCOCCO
inactive: outcome [1] | Potency [2] | outcome [3] | outcome [4] | outcome [5]

CCO/N=C(\CC)C1=C(O)CC(c2c(C)cc(C)cc2C)CC1=O (stereo not drawn)
inactive: outcome [1] | Potency [2] | outcome [3] | outcome [4] | outcome [5]

C#CCOC(=O)C1=CCCN(C)C1
inactive: outcome [6] | outcome [7] | outcome [8] | outcome [4] | outcome [9]

C[N+]1(C)C2CCC1CC(OC(=O)C(CO)c1ccccc1)C2 (stereo not drawn)
inactive: outcome [6] | outcome [7] | outcome [8] | outcome [4] | outcome [9]

O=C(N[C@H]1CN2CCC1CC2)c1ccc(Cl)cc1
inactive: outcome [6] | Potency [10] | outcome [7] | outcome [8] | outcome [4] | outcome [9] | outcome [5]

Nc1ccc(Sc2ccc(N)cc2)cc1
inactive: outcome [1] | Potency [2] | outcome [4] | outcome [5]

OCCCBr
inactive: outcome [1] | Potency [2] | outcome [3] | outcome [4] | outcome [5]

C[C@@H]1O[C@H](C[N+](C)(C)C)C[C@H]1O
inactive: outcome [6] | outcome [7] | outcome [8] | outcome [4] | outcome [9]

O=C1C(I)=CC(=C(c2cc(I)c(O)c(I)c2)c2ccccc2C(=O)O)C=C1I
inactive: outcome [1] | outcome [4]

CCCN(CCC)[C@@H]1CCc2ccc(O)cc2C1
inactive: outcome [6] | outcome [7] | outcome [8] | outcome [4] | outcome [9]

CCCN1CCO[C@@H]2c3cc(O)ccc3OC[C@H]21
inactive: outcome [6] | Potency [10] | outcome [7] | outcome [8] | outcome [4] | outcome [9]

CC(C)NC(C)Cc1ccc(I)cc1 (stereo not drawn)
inactive: outcome [6] | outcome [7] | outcome [8] | Potency [11] | Potency [12] | outcome [9]

O=S(=O)(O)C(F)(F)C(F)(F)C(F)(F)C(F)(F)C(F)(F)C(F)(F)C(F)(F)C(F)(F)F
inactive: outcome [1] | outcome [4] | outcome [5]
active: Potency [2] 1580 nM

COC(=O)[C@@H](N)CCCN=C(N)N[N+](=O)[O-]
inactive: outcome [6] | Potency [10] | outcome [7] | outcome [8] | outcome [4] | outcome [9]

ClC1=C(Cl)[C@]2(Cl)[C@@H]3[C@@H]4C[C@@H]([C@H]5O[C@@H]45)[C@@H]3[C@@]1(Cl)C2(Cl)Cl
inactive: outcome [1] | outcome [3] | outcome [4] | outcome [5]

COc1cc(C(O)CN)ccc1O (stereo not drawn)
inactive: outcome [6] | outcome [7] | outcome [8] | outcome [4] | outcome [9]

CS(=O)(=O)c1ccc(C(=O)C2C(=O)CCCC2=O)c([N+](=O)[O-])c1
inactive: outcome [1] | outcome [4]

Cn1cnc(CCN)c1
inactive: outcome [6] | outcome [7] | outcome [8] | outcome [4] | outcome [9]

CNCCc1c[nH]c2ccc(O)cc12
inactive: outcome [6] | outcome [7] | outcome [8] | outcome [4] | outcome [9]

CCCCCCCCc1ccc(O)cc1
inactive: outcome [1] | Potency [2] | outcome [4] | outcome [5]

COc1ccc(C(c2ccc(OC)cc2)C(Cl)(Cl)Cl)cc1
inactive: outcome [1] | Potency [2] | outcome [3] | outcome [5]

C[C@]12N[C@H](Cc3ccccc31)c1ccccc12
inactive: outcome [6] | outcome [7] | outcome [8] | outcome [4] | outcome [9]

CS(=N)(=O)CC[C@H](N)C(=O)O (stereo partly drawn)
inactive: outcome [6] | outcome [7] | outcome [8] | outcome [4] | outcome [9]

CCOCCOC(C)=O
inactive: outcome [1] | Potency [2] | outcome [3] | outcome [4] | outcome [5]

Nc1c(Cl)c(Cl)c(Cl)c(Cl)c1Cl
inactive: outcome [1] | Potency [2] | outcome [3] | outcome [4] | Potency [13] | Potency [14] | max response [15] 1.55%

O=C(O)CC[N+](=O)[O-]
inactive: outcome [6] | outcome [7] | outcome [8] | outcome [4] | outcome [9]

O=[N+]([O-])c1c(Cl)c(Cl)cc(Cl)c1Cl
inactive: outcome [1] | Potency [2] | outcome [3] | outcome [4] | outcome [5]

Oc1ccc2c3c1O[C@H]1[C@@H](O)C=C[C@H]4[C@@H](C2)NCC[C@@]341
inactive: outcome [1] | Potency [2] | outcome [3] | outcome [4] | Potency [13]

CN1C2CCC1CC(OC(=O)c1cc(Cl)cc(Cl)c1)C2 (stereo not drawn)
inactive: outcome [6] | outcome [7] | outcome [8] | outcome [4] | outcome [9]

COc1nn(CSP(=S)(OC)OC)c(=O)s1
inactive: outcome [1] | Potency [2] | outcome [4]

O=C(Cc1ccc(Cl)c(Cl)c1)N1CCCCC1CN1CCCC1 (stereo not drawn)
inactive: outcome [6] | outcome [7] | outcome [8] | outcome [4] | outcome [9]

O=[N+]([O-])c1c2ccccc2cc2ccccc12
inactive: outcome [1] | Potency [2] | outcome [4] | Potency [13] | Potency [14] | max response [15] -4.03%

NC(=O)CN1CC(O)CC1=O (stereo not drawn)
inactive: outcome [6] | outcome [7] | outcome [8] | outcome [4] | outcome [9]

CC[C@@H](C(N)=O)N1CCCC1=O
inactive: outcome [6] | Potency [10] | outcome [7] | outcome [8] | outcome [4] | outcome [9] | outcome [5]

C=CC(=O)NCNC(=O)C=C
inactive: outcome [1] | Potency [2] | outcome [3] | outcome [4] | outcome [5]

C[C@]12CCC3C(CC[C@H]4C[C@H](O)CC[C@]34C)C1CC[C@@H]2C(=O)CO (stereo partly drawn)
inactive: outcome [6] | outcome [7] | outcome [8] | outcome [4] | outcome [9]

O=C(O)c1cc(Oc2ccc(C(F)(F)F)cc2Cl)ccc1[N+](=O)[O-]
inactive: outcome [1] | outcome [3] | outcome [4] | outcome [5]

Cc1nccc2c1[nH]c1ccccc12
inactive: outcome [6] | outcome [7] | outcome [8] | outcome [4] | outcome [9]

CC[C@@]1(O)C(=O)OCc2c1cc1n(c2=O)Cc2cc3ccccc3nc2-1
inactive: outcome [6] | outcome [7] | outcome [8] | outcome [4] | outcome [9] | outcome [5]
active: Potency [10] 2080 nM
